From PubChem BioAssay (EPA / NIEHS)
Results filed as inconclusive are left out. The source made the active and inactive calls. How the source made its calls: active means hit-call score of the fitted dose curve at least 0.9, where 1 is the maximum; inactive means score below 0.9.

Each compound was assayed on ABC Transporter (ABCB11), ABCB11 (gene 8647) (assay: CLD_ABCB11_24hr: CellzDirect (CLD) Gene Expression Assay for ABC Transporter (ABCB11) at 24 hours (AID 2283674)).
Description: CLD_24hr is a cell-based, multiplexed-readout assay that uses hepatocyte, a human liver primary cell, with measurements taken at 24 hours after chemical dosing in a 96-well plate.CLD_ABCB11_24hr is one of 16 assay component(s) measured or calculated from the CLD_24hr assay. It is designed to make measurements of mRNA induction, a form of inducible reporter, as detected with chemiluminescence signals by Quantitative Nuclease Protection Assay (qNPA) technology.Data from the assay component CLD_ABCB11_24hr was analyzed at the endpoint, CLD_ABCB11_24hr, in the positive analysis fitting direction relative to DMSO as the negative control and baseline of activity. Using a type of inducible reporter, gain-of-signal activity can be used to understand changes in the reporter gene as they relate to the gene ABCB11. Furthermore, this assay endpoint can be referred to as a primary readout. To generalize the intended target to other relatable targets, this assay endpoint is annotated to the transporter intended target family, where subfamily is ABC transporter.
Human hepatocyte cultures were treated daily for two consecutive days with fresh dosing solutions containing appropriate concentrations of the 320 ToxCast chemicals (chemical identities were blinded to CellzDirect and other ToxCast collaborators), vehicle control (0.2% DMSO), and positive control inducers as summarized in Table 1. Due to the large number of treatment groups and chemicals examined, the ToxCast chemicals were divided into two groups (spanning two independent cultures of hepatocytes from separate donor preparations (Hu778: ToxCast plates 1 and 2; Hu776: ToxCast plates 3 and 4). Each preparation of human hepatocyte cultures was treated with respective vehicle control, medium only control, set of six positive controls/reference chemicals for the five hepatic receptor pathways, and a subset of eight of the ToxCast chemicals (indoxacarb, pyrithiobac-sodium, norflurazon, cyhalofop-butyl, methomyl, thiram, acetochlor, and propiconazole). These replicate data, coupled with internal replicates designed within the blinded ToxCast chemical library, provided additional data to evaluate interindividual differences between hepatocyte preparations and their potential impact on chemical profiles.Cell morphology and integrity were evaluated using phase-contrast microscopy as an indicator of hepatocyte cell health (Tyson & Green, 1987). Cultures for each treatment group (i.e., media, vehicle [0.2% DMSO], positive control inducers [multiple concentrations], and the ToxCast chemicals [multiple concentrations]) were observed and cell morphology was assessed relative to vehicle control cultures at each harvest time point (0, 6, 24, or 48 h). […] Images were evaluated at the conclusion of the study to assess changes in cell integrity and account for the effects of chemical exposure on uncharacteristic changes in concentration-dependent gene expression profiles. The results from these determinations of apparent cytotoxicity were annotated (yes/no) alongside the corresponding qNPA data for reference.At the conclusion of each treatment period, hepatocyte cultures (96-well) were washed with 1 volume of HBSS, lysed by addition of 25 ul ArrayPlate lysis buffer (HTG, Tucson, AZ), and 70 ul/well of Denaturation Oil, denatured by incubation at 95C for 10 min, and frozen at approximately -70C until analysis by nuclease protection assay (qNPA) (Roberts et al., 2007). For qNPA analysis, cell lysates were thawed at 50C for approximately 30 min, qNPA probes were added, and samples were incubated at 95C for 10 min to begin the detection process by denaturing the target RNA, dissociating the duplexes and secondary structure hybridization. At the conclusion of the hybridization period, S1 nuclease reagent was added to each sample to digest all nonprotected nucleotides at 50C for 60-90 min. […]
In the case of `CCc1ccc(C(=O)NN(C(=O)c2cc(C)cc(C)c2)C(C)(C)C)cc1`, the outcome is reported as “inactive”.
In the case of `Clc1ccccc1-c1nnc(-c2ccccc2Cl)nn1`, the outcome is reported as “inactive”.
`O=[N+]([O-])/N=C1\NCCN1Cc1ccc(Cl)nc1` was tested, and the outcome was “inactive”.
`C#CCN1C(=O)COc2cc(F)c(N3C(=O)C4=C(CCCC4)C3=O)cc21` was tested, and the outcome was “inactive”.
`COP(=S)(OC)Oc1ccc([N+](=O)[O-])cc1` was tested, and the outcome was “inactive”.
For `COc1nn(CSP(=S)(OC)OC)c(=O)s1`, the outcome was “inactive”.
For `COC(=O)c1ccccc1S(=O)(=O)NC(=O)N(C)c1nc(C)nc(OC)n1`, the outcome was “inactive”.
In the case of `O=C1c2ccccc2C(=O)N1SC(Cl)(Cl)Cl`, the outcome is reported as “inactive”.
In the case of `CCS(=O)(=O)c1cccnc1S(=O)(=O)NC(=O)Nc1nc(OC)cc(OC)n1`, the outcome is reported as “inactive”.
In the case of `N#CN`, the outcome is reported as “inactive”.
`CCOCN(C(=O)CCl)c1c(C)cccc1CC` was tested, and the outcome was “inactive”.
For `[2H]C1([2H])[n+]2ccccc2-c2cccc[n+]2C1([2H])[2H]`, the outcome was “inactive”.
With `O=C(NC(=O)c1c(F)cccc1F)Nc1ccc(OC(F)(F)C(F)OC(F)(F)F)c(Cl)c1` (stereo unspecified) the outcome was “inactive”.
For `N#Cc1c(Cl)c(Cl)c(Cl)c(C#N)c1Cl`, the outcome was “inactive”.
In the case of `Cc1cc(C)nc(NC(=O)NS(=O)(=O)c2ccccc2C(=O)OC2COC2)n1`, the outcome is reported as “inactive”.
With `CCOc1nc(NC)nc(NC(=O)NS(=O)(=O)c2ccccc2C(=O)OC)n1` the outcome was “inactive”.
For `CNC(=O)/C=C(\C)OP(=O)(OC)OC`, the outcome was “inactive”.
In the case of `O=S1OCC2C(CO1)C1(Cl)C(Cl)=C(Cl)C2(Cl)C1(Cl)Cl` (stereo unspecified), the outcome is reported as “inactive”.
For `CC[C@H](C)[C@H]1O[C@]2(C=C[C@@H]1C)C[C@@H]1C[C@@H](C/C=C(\C)[C@@H](O[C@H]3C[C@H](OC)[C@@H](O[C@H]4C[C@H](OC)[C@@H](O)[C@H](C)O4)[C@H](C)O3)[C@@H](C)/C=C/C=C3\CO[C@@H]4[C@H](O)C(C)=C[C@@H](C(=O)O1)[C@]34O)O2` (tested in a mixture with another compound), the AC50 was 467 nM (active).
In the case of `COC(=O)c1ccccc1S(=O)(=O)NC(=O)Nc1nc(C)nc(OC)n1`, the outcome is reported as “inactive”.
For `OCCOc1ccccc1`, the outcome was “inactive”.
